# From article PMC4336329 (PLoS ONE, 2015)
# Hit rate of the full screen: of about 310,000 compounds, about 14,000 (4.5%) showed an effect of 50% or more. The effect is printed as a negative number. This is one part of a sample in which strong results are shown more often than they occur.
# Target: human ether-à-go-go-related gene (hERG) potassium channel (human, UniProt Q12809)
# Assay: primary screen, population patch clamp on CHO cells stably expressing hERG; higher = less effect of the substance
# 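Further: peak tail current of the secondary pulse compared with the same well before compound.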
# Sequence of human ether-à-go-go-related gene (hERG) potassium channel (Q12809 whole entry, looked up): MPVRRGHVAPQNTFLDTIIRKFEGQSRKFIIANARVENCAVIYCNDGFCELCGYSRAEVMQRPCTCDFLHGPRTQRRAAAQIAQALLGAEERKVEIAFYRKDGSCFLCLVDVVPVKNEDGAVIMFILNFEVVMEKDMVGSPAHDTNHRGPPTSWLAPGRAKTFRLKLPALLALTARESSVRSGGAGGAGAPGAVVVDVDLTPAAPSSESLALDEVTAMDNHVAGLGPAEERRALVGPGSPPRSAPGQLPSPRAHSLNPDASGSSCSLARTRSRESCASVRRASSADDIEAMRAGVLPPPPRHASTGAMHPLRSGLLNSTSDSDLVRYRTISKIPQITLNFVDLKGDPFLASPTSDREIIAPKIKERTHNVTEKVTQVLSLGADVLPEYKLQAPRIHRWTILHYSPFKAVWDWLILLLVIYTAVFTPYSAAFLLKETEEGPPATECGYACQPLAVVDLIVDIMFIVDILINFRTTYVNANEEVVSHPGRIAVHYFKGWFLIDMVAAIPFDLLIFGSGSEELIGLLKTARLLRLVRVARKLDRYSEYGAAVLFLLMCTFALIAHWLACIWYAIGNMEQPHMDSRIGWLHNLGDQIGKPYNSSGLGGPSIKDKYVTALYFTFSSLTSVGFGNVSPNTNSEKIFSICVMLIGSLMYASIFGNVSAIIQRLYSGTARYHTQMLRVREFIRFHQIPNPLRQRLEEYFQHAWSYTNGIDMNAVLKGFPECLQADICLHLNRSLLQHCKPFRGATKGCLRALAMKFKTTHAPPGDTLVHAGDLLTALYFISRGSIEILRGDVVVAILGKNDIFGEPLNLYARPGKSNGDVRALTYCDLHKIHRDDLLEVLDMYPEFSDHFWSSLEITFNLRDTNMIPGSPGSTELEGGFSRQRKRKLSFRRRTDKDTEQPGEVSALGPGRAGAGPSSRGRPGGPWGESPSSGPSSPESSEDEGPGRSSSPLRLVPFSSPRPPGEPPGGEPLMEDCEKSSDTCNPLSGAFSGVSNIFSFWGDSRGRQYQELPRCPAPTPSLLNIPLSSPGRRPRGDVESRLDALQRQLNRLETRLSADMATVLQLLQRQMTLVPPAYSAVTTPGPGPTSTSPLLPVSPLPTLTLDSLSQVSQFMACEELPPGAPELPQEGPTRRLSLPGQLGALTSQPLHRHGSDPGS
row,Compound,"hERG current change (%, negative = inhibition) at 10uM [%]"
1,CC1(C)Cc2c(cnn2-c2ccc(F)cc2)C(NC(=O)CCN2CCCC2=O)C1 (stereo not shown),5.01
2,COc1ccc(C)cc1NC(=O)CCN1CCN(c2ccccc2F)CC1.Cl,-19.9
3,O=C(NCCCN1CCN(Cc2ccccc2)CC1)c1nnc(Cc2c(F)cccc2Cl)o1,-63.1
4,CCOc1ccccc1NC(=O)CC1NCCNC1=O (stereo not shown),-8.89
5,CCOC(=O)c1cnc2c(C)cccc2c1NCCc1ccc(OC)c(OC)c1,-66.9
6,C=CCc1ccccc1OCC(O)CN1CCOCC1 (stereo not shown),13.1
7,N=c1c(C(=O)NC2CCCCC2)cc2c(=O)n3ccccc3nc2n1Cc1ccccc1,-69.8
8,Cc1cc(C)c(NS(=O)(=O)c2ccc3c(c2)NC(=O)C(C)C(=O)N3)c(C)c1 (stereo not shown),2.12
9,Cl.Oc1ccc(CCNc2c3ccccc3nc3ccccc23)cc1O,-68.2
10,Cc1cccc(CNC(=O)c2ccc(NC(=O)C3=CSCCO3)cc2)c1,5.08
11,CCn1c(SCC(=O)Nc2ccccc2OC)nc2ccccc2c1=O,-11.9
12,CCNC(=O)CSc1nc(-c2ccc(F)cc2)cs1,21.2
13,CC(C)(C)NC(=O)NC(=O)C[n+]1ccc(Cc2ccc([N+](=O)[O-])cc2)cc1.[Cl-],-5.27
14,Cc1nn(CC(=O)Nc2ccc3c(c2)nc(CN2CCCC2)n3C)c(=O)c2ccccc12,-13.4
15,Cc1ccc(C)c(S(=O)(=O)N2CCN(C(=O)c3ccc(-n4cncn4)c([N+](=O)[O-])c3)CC2)c1,-72.1
16,CC(C)=C1C2CCC1C1C(=O)N(c3nccs3)C(=O)C21 (stereo not shown),33
17,O=C(NC1CCCCCC1)c1cc2c(=O)n3ccccc3nc2s1,0.251
18,O=C(CSc1nnc(-c2ccccc2)n1-c1ccccc1)NCc1ccco1,1.47
19,CCc1ccccc1NC(=O)c1cc2ncc(Br)cn2n1,9.22
20,Cc1ccc(CN2CCCC(C(=O)c3cccc(C(F)(F)F)c3)C2)o1 (stereo not shown),-19.3
21,Cc1cccc(NC(=O)NCCN2CCN(c3ccccc3)CC2)c1C,-9.69
22,CCOc1ccc(S(=O)(=O)n2cc(-c3ccccc3)c(N)n2)cc1,5.5

row,Compound,"hERG current change (%, negative = inhibition) at 10uM [%]"
1,O=C(NC1CCCC1)C1CCCN(S(=O)(=O)c2cnc[nH]2)C1 (stereo not shown),15.3
2,COC(=O)C1=C(C)N(CC2CC2)C(=NCc2cccc(Cl)c2)N[C@H]1c1ccccc1,-72.3
3,Nc1nc(N2CCCCC2)nc(N(c2ccccc2)c2ccccc2)n1,17.1
4,CN(C)S(=O)(=O)c1ccc(Cl)c(NC(=O)COC(=O)C2CCCO2)c1 (stereo not shown),5.01
5,CCN1CCN(CCc2nc3cc(NC(=O)COc4ccc(Cl)cc4)ccc3n2C)CC1,-67.6
6,O=C(CN1CCN(Cc2ccc3c(c2)OCO3)CC1)N1CCc2[nH]c3ccc(F)cc3c2C1,-62.8
7,CC(C)=CCN1CCN(Cc2ccc(C)s2)CC1CCO (stereo not shown),-16.1
8,O=C1CCN(CCc2ccccc2)CCN1CCSc1ccccc1,-76.4
9,CCOc1ccc(S(=O)(=O)N2CCOCC2)cc1NC(=O)CN1C(=O)NC(CC)(c2ccccc2)C1=O (stereo not shown),-73.5
10,O=C(COC(=O)c1ccco1)NCc1ccc(Cl)cc1,4.21
11,CCCOc1ccc(NC(=O)C2CC(=O)N3CCCN=C3S2)cc1 (stereo not shown),-11
12,COC(=O)N/N=C/c1ccc(-c2ccc(C)c(Cl)c2)o1,-6.4
13,CCOc1ccc(S(=O)(=O)N2CCCCC2)cc1NC(=O)CN1C(=O)NC(C)(c2ccccc2)C1=O (stereo not shown),-35.5
14,COc1ccccc1CNC(=O)c1ccc(N(C)S(=O)(=O)c2ccc(C)cc2)cc1,17.5
15,CCc1ccc(OCC(=O)N/N=C(\C)c2ccc(-n3ccnc3)cc2)cc1,-71.8
16,CC(=O)C1=C(O)C(=O)N(c2ccc(Br)cc2)C1c1cccc([N+](=O)[O-])c1 (stereo not shown),24.5
17,O=C(CNC1CCCCC1)Nc1ccc(S(=O)(=O)N2CCCCC2)cc1,2.13
18,CC(C)N1CCN(Cc2cccc3nonc23)CC1CCO (stereo not shown),1.05
19,CCN(CC)CCCn1c2c(c(SCC(=O)Nc3cc(C)on3)nc1=O)CCC2,-2.43
20,COc1ccc(-n2nc(C(=O)NCC(=O)NC3CCCC(C)C3C)c3ccccc3c2=O)cc1 (stereo not shown),8.55
21,CC1CCC(CN2C(Nc3ccccc3)=NC[C@@H]2C)CC1 (stereo partly shown),-9.6
22,Cc1cccc2cc3c(NC(=O)CC(C)C)nn(C)c3nc12,10.2

row,Compound,"hERG current change (%, negative = inhibition) at 10uM [%]"
1,Cc1ccc(C(=O)OCC(=O)Nc2cccc(S(=O)(=O)NC3=NCCCCC3)c2)c(C)c1,-15.4
2,COc1cc(Cl)c(C)cc1NC(C)C(=O)Nc1cc(C(F)(F)F)ccc1N1CCOCC1 (stereo not shown),-2.59
3,O=C(Nc1nccs1)C12CC3CC(C1)CC(C(=O)Nc1nccs1)(C3)C2,-11.1
4,COC(=O)c1c(NC(=O)COC(=O)c2ccc(NC(=O)CC#N)cc2)sc2c1CCCCC2,17.6
5,CC(NS(C)(=O)=O)C(c1cccs1)N1CCN(c2ccccc2F)CC1 (stereo not shown),6.04
6,CC(C)C[C@H]1CN=C(Nc2ccccc2)N1CCC(C)c1ccccc1 (stereo partly shown),-67
7,Cc1ccc(NC(=S)N(CCN2CCOCC2)Cc2ccccc2F)cc1Cl,-12.3
8,O=C(CN1CCCCC1)N/N=C/c1cccc(Cl)c1,-35.6
9,CC1CCN(C(C)C(=O)Nc2ccc(S(=O)(=O)N3CCCC3)cc2)CC1 (stereo not shown),-6.3
10,Cc1cc(OCC(=O)Nc2cccnc2)c2c(C)cc(=O)oc2c1,4.24
11,COc1ccc(/C(C)=N/NC(=O)CNC(=O)/C=C\c2ccccc2)c(OC)c1,-9.28
12,Cc1cccc(OCC(O)CN2CCNCC2)c1.Cl (stereo not shown),26.5
13,Cc1c(N(C)C)nc2ccccc2c1N.O=C(O)C(=O)O,-46.5
14,COc1ccc(C(=O)C2CCCN(Cc3cccn3-c3ccc(Cl)cn3)C2)c(OC)c1 (stereo not shown),-76
15,Cc1nn(Cc2ccccc2)c(Cl)c1C(=O)OCC(=O)NC(=O)NC12CC3CC(CC(C3)C1)C2,11.5
16,Cc1ccc(N(C(=O)CCC(=O)Nc2ccccn2)C(C(=O)NC(C)C)c2ccc(F)cc2)cc1 (stereo not shown),21.4
17,COCc1cc(CN2CCCC(C(=O)Nc3cccc(-n4cnnn4)c3)C2)ccc1OC (stereo not shown),-6.58
18,CN(C)S(=O)(=O)c1cc(NC(=O)Cn2ccsc2=N)ccc1Cl.Cl,-56.3
19,c1cnc(-c2noc(CN3CCN(C4CCCC4)CC3)n2)cn1,18.7
20,CC(C)(C)C(=O)CSc1nnc(-c2cccs2)n1CC1CCCO1 (stereo not shown),-12.4
21,CCc1nc(SCc2ccccc2C#N)n[nH]1,13.4
22,Cc1onc(C(=O)NCc2cccs2)c1[N+](=O)[O-],9.7

row,Compound,"hERG current change (%, negative = inhibition) at 10uM [%]"
1,CN1CCN(c2ccc([N+](=O)[O-])cc2C(=O)c2ccc(Cl)cc2)CC1,-67.4
2,C#Cc1ccc([C@@H]2C=C(C(=O)Nc3ccccc3)O[C@H](OCC)[C@H]2CCCO)cc1,-22.2
3,O=C(Nc1nc(-c2cccs2)cs1)C1=COCCO1,-15.9
4,O=C(N/N=C/c1ccco1)c1ccccc1OCc1ccc(Br)cc1,-8.69
5,Cc1cc2oc(=O)cc(CN3CCN(C/C=C/c4ccccc4)CC3)c2cc1O,-80.9
6,Cc1ccccc1N1CCN(CC(=O)Nc2ccccc2C(=O)NC2CC2)CC1,-62.4
7,Cc1cc(C)cc(NC(=S)N2CCN(S(=O)(=O)c3ccccc3)CC2)c1,0.86
8,CC(C)CCn1c(=O)c2ccccc2n2c(CCl)nnc12,-32.8
9,Cc1cc(C)cc(N(C(C)C(=O)N2CCCCC2)S(C)(=O)=O)c1 (stereo not shown),4.06
10,COCC(C)N1CCC(n2nccc2NC(=O)c2ccccc2Cl)CC1 (stereo not shown),-47.9
11,COc1ccc(CCN(C)C2CCCN(C(=O)Cn3cnnn3)C2)cc1OC (stereo not shown),10.2
12,CCOC(=O)N1CCN(C(=O)CCc2ccccc2)CC1,5.12
13,CCOc1cc(/C=C/c2nc3ccccc3c(=O)[nH]2)ccc1O,13.4
14,Cc1cc(C)c(OCCN2CCOCC2)c(Cl)c1,8.09
15,CCc1cccc2c(C(=O)COC(=O)c3nn(C)c(=O)c4ccccc34)c[nH]c12,-65.6
16,O=C(COc1ccc(Cl)cc1Br)NC(=O)NCc1ccccc1,13.3
17,CN(c1ccc(OCC(=O)OCC(=O)Nc2ccccc2)cc1)S(=O)(=O)c1ccc(F)cc1,-11.9
18,CCOc1ccc(/C(O)=C2/C(=O)C(=O)N(c3ncccn3)C2c2ccccc2)cc1 (stereo not shown),-4.75
19,O=C(Nc1ccc(Cl)cc1)c1cccnc1N1CCCCC1,-13.3
20,N=c1c2c3c(sc2ncn1CCN1CCOCC1)CCCCC3,-42.9
21,N#Cc1c(F)cccc1N1CCC(C#N)CC1,8.29
22,O=C(COC(=O)c1cccc(Cl)c1)Nc1cc(Cl)ccc1Oc1ccccc1,15.1
